# Pf growth 96h: P. falciparum growth inhibition at 96 hours | P. falciparum luciferase reporter growth, 96 h | Potency, µM (series often up to 28.7 µM), for inactives: at the top dose activity change, negative = inhibition, usual class: inhibitors | 6.9% of 320,000 active | AID 504834; note: potency is the fitted concentration of half-maximal effect; % is set by controls: 0 for no effect and ±100 for the full control effect
#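 P. falciparum expressing integrated firefly luciferase grown in erythrocytes (2% hematocrit, 0.05% parasitemia final) with compounds for 96 hours at 37 C, 5% CO2. Growth inhibition read as loss of luminescence after adding luciferase detection reagent.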
# Pf growth 48h: inhibits P. falciparum growth in the first generation, 48 h | P. falciparum luciferase growth in erythrocytes, 48 h | Potency, µM (series often up to 28.7 µM), without a hit: top-dose activity change, negative = inhibition, actives largely listed as inhibitors | 5.9% of 310,000 active; note: potency is the fitted concentration of half-maximal effect; % is set by controls: 0 for no effect and ±100 for the full control effect
#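 In quantitative HTS format, infected erythrocytes bearing luciferase-reporter parasites were treated for a single generation at 37 C. Luminescence after adding detection reagent served as the growth measure.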
# CHX counter: counter-screen hit for Shiga toxin inhibitors, cycloheximide; cell reporter, cycloheximide protein synthesis inhibition counterscreen; max response, %; 12% of 300,000 active; AID 2314; in the data active = max response mostly above about 13%, no sharp cut-off; inactive = mostly below about 14%; note: read at 38.3 µM for the half of the compounds with a filed dose; 0% is about no effect
# NS1 inh: influenza NS1 inhibition; 0.4% of 270,000 active; Potency, µM (doses to about 46.1 µM), inactives show at the top dose activity, positive = more growth; AID 2326; calls by dose curve; note: potency is the fitted concentration of half-maximal effect; actives are rising curves; nearly all actives have a fitted effect of over 50% in size
#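 Read-out: OD600 growth recovery of NS1-expressing budding yeast. Cells grown overnight at 30C in -URA glucose medium, washed, resuspended and diluted 1:100 in 2% galactose assay medium, pH 6.0. Same strain lacking NS1 served as positive control.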
# Shiga inhibitor: blocks Shiga toxin action in Vero cells; Vero cells, Shiga toxin protein synthesis inhibition reporter; inhibition, % at 38.7 µM; 9.2% of 290,000 active; in the data active = inhibition mostly above about 28%, no sharp cut-off; inactive = mostly below about 43%; note: 0% is about no effect
# An asterisk follows results filed as active; ? = inconclusive; · = no result shown; ! = not active in a repeat; [ ] = another dose, or the depositor's remark. The list is not random: actives were taken first. Their share in the collection is about 21%. Unless noted, calls come from the whole dose curve; as a rule, active = well fitted inhibition curve with a large enough effect; inconclusive = small, poorly fitted or top-dose-only effect, or another doubt; inactive = no such curve, though single readings can be large or run the other way.
SMILES,Pf growth 96h,Pf growth 48h,CHX counter,NS1 inh,Shiga inhibitor
O=C(O)CCn1ncc2ccccc2c1=O,-14%,18%,-3,5%,9
CCOc1ccc(C(C)NC(=O)Cc2ccccc2F)cc1OCC (centres undefined),1.3µM*,?,1,·,3
Cc1cc(NC(=O)c2cc(-c3ccc(OC(C)C)cc3)nc3ccccc23)no1,-13%,?,20*,-7%,39
COc1ccc(-c2cc(C(=O)Nc3cccnc3)c3ccccc3n2)cc1OC,46%,?,2,-5%,-21
COc1ccc(C2C(C(=O)Nc3ccc(OC)c(OC)c3)c3ccccc3C(=O)N2C)cc1 (centres undefined),?,?,-2,·,-7
COc1ccc(C(=O)NC(=S)NCc2cccnc2)cc1Cl,0%,-25%,-5,-10%,-8
Oc1ccc(Br)cc1-c1cc(-c2ccc(Cl)cc2)n[nH]1,·,1.2µM*,22*,3%,93*
CC1=C(C(=O)OCC(C)C)C(c2ccccc2Cl)NC(=O)N1C (centres undefined),-41%,·,6,-126%,-8
c1ccc(N2CCN(c3ccccc3)C2c2ccncc2)cc1,·,13µM*,35,-5%,22
COC(=O)c1cc(CNC(=O)Cc2ccsc2)ccc1OC,3%,4%,-6,3%,-6
NC(=O)C(=O)NN=C1C2CC3CC(C2)CC1C3,5%,0%,8.0*,8%,16
O=[N+]([O-])c1ccccc1S(=O)(=O)N1CCCC(C(F)(F)F)C1 (centres undefined),0.83µM*,8%,1,-4%,-4
CN(C)C1(CN=Cc2cc(Cl)cc([N+](=O)[O-])c2O)CCCCC1,-1%,-6%,5,-44%,-9
COc1ccc(C(=O)COC(=O)CCNS(=O)(=O)c2ccccc2)c(OC)c1,27%,3%,·,·,·
Cc1ccc(-c2nc3ccccc3c(=O)n2-c2ccncc2)cc1,?,-66%,1,-3%,-4
COc1cc(O)c(C(CC(=O)N2CCCCC2)c2cc(OC)c(OC)c(OC)c2)c(OC)c1 (centres undefined),?,-19%,47*!,-4%,81*!
O=C(NCc1ccco1)c1ccc(F)c(S(=O)(=O)N2CCCCC2)c1,?,?,-1,9%,-9
C[C@@H]1CC[C@H]2[C@@H](C)C(=O)O[C@@H]3OC4(C)CC[C@@H]1C32OO4 (some centres undefined),0.0027µM*,0.0034µM*,·,·,·
Cc1ccc(NC(=O)Nc2nnc(CSCCOc3ccc(Cl)cc3)s2)cc1,?,-12%,-5,11%,-4
CCN(CC)S(=O)(=O)c1ccc(N2CCOCC2)c(NC(=O)COc2ccccc2C)c1,2.9µM*,1.9µM*,·,·,·
COc1cccc(NC(=O)CN(C)C(C)C(=O)N2CCCC2)c1 (centres undefined),-28%,?,·,·,·
COc1ccc(NCc2cc(=O)[nH]c3ccccc23)cc1,5%,3%,5,-2%,-14
Cc1ccc(C(=O)Nc2ccc3c(c2)OCO3)cc1Cl,?,228%,51*,-19%,168*
O=C(O)c1cc(N/N=C/c2ccc(OCc3ccccc3)cc2)ccc1Cl,247%[5.75 µM],353%,72*,·,149*
Cc1cccc(NC(=O)CNc2cc(C)ccc2C)c1,0%,-3%,15,-2%,41
SMILES,Pf growth 96h,Pf growth 48h,CHX counter,NS1 inh,Shiga inhibitor
CCN1C(=O)[C@H]2[C@@H](c3ccc(C)cc3)N3C(=O)N(c4ccccc4)C(=O)[C@@]3(Cc3ccccc3)[C@H]2C1=O,?,-17%,-2,-8%,-12
Cc1ccc(-c2nn3c(C)nnc3s2)cc1N,·,50%,16*,-1%,48
S=C(Nc1ccccc1)N1CCn2c1nc1ccccc12,2.6µM*,5%,0,-1%,-12
CCN(C)C(=O)Oc1cccc([C@H](C)N(C)C)c1,-2%,-3%,·,·,·
Nc1c(S(=O)(=O)c2cccs2)c2nc3ccccc3nc2n1CC1CCCO1 (centres undefined),15%,?,-4,-42%,-5
COC(=O)C1=C(C)Nc2ncnn2C1c1ccc(OCc2ccccc2)cc1 (centres undefined),-7%,6%,3,-51%,16
O=C(/C=C/c1cccc([N+](=O)[O-])c1)c1cccs1,?,-1%,9,-34%,-6
COC(=O)C1=CN(C(C)C)C=C(C(=O)OC)C1c1cc2c(cc1Br)OCO2,3.7µM*,?,-6,-3%,-16
OCCNc1nc(Nc2ccc(Br)cc2)nc2ccccc12,?,0.93µM*,12,·,20
CCc1ccccc1N(C1=NCCCS1)S(=O)(=O)c1ccc(C(C)(C)C)cc1,15%,?,-3,21%,27
Cc1nc(Nc2ccccc2O)c2oc3ccccc3c2n1,19%,1%[0.00184 µM],-4,1%,-6
COC(=O)c1cccc(-n2c(CCC(=O)O)ccc2-c2cccs2)c1,25%,-2%,19*,1%,49*
O=S(=O)(NCc1ccccn1)c1ccccn1,-17%,-4%,1,8%,-6
COc1ccccc1N(CC(=O)NCc1ccccc1)C(=O)CCC(=O)Nc1ccccn1,?,?,-1,-6%,9
Cc1ccc(NC(=S)NC2CC3CCCC(C2)N3Cc2cccs2)cc1 (centres undefined),-26%,?,-4,0%,-21
O=C(c1ccccc1)c1cc2cc(Cl)ccc2[nH]1,38%,106%,32*,2%,40*
O=S(=O)(c1ccccc1)c1cnn(-c2ccccc2)c1-c1ccc(F)cc1,5.9µM*,?,-3,-2%,-7
CN(C)c1ccc(CNc2ccc3c(c2)ncn3C)cc1,53%,·,20*,0%,18
CN1C[C@@H](CO)C=C2c3cccc4[nH]cc(c34)CC21 (some centres undefined),·,·,-8,·,-4
COc1cc(-c2nn3c(-c4ccccc4)nnc3s2)cc(OC)c1OC,-15%[5.75 µM],-19%,-1,8%,-10
CCCn1c(-c2ccc(F)cc2)cnc1SCC(=O)O,·,5%,-1,-7%,-5
CCNC(=S)Nc1cc(-c2ccc(Cl)cc2)[nH]n1,51%,32%,24*,-57%,8
